HCV inhibitor – inhibitors of hepatitis C virus infection | Huh7.5.1 HCVcc-Cre infection, luciferase reporter, 44 h | actives 3.4% (n = 340,000) | Potency, µM (titrated, usually from 41.8 µM), for the others: top-dose activity change, negative = inhibition, most hits filed as inhibitors; also: potency is read from the fitted curve at half-maximal effect; % is scaled to controls: 0 for no effect and ±100 for the full control effect
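Compounds are dispensed onto cells plated 4 h earlier at 1,000 per well, with HCVcc-Cre virus (about 0.5 moi) added next. Following 44 h of culture, luminescent signal is measured for 15 sec after 15 min with substrate at room temperature.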
Pf growth 96h – P. falciparum growth inhibition at 96 hours | AID 504834 | P. falciparum luciferase reporter growth, 96 h | Potency, µM (series often up to 28.7 µM), for the others: at the top dose activity change, negative = inhibition, usual class: inhibitors | actives 6.9% (n = 320,000); also: potency is read from the fitted curve at half-maximal effect; % is scaled to controls: 0 for no effect and ±100 for the full control effect
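96 h incubation, 37 C, 5% CO2, of luciferase-reporter P. falciparum-infected RBCs (2% hematocrit, 0.05% parasitemia final) with test compounds; endpoint luminescence.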
Sm TGR inh – inhibitors of Schistosoma mansoni thioredoxin glutathione reductase. purified TGR, DTNB reduction, TNB absorbance 405 nm. AID 485364. Potency, µM (titrated, usually from 114 µM), inactives show at the top dose activity change, negative = inhibition, hits mostly inhibitors. actives 3% (n = 360,000); also: potency is read from the fitted curve at half-maximal effect; % is scaled to controls: 0 for no effect and ±100 for the full control effect; nearly all actives have a fitted effect of over 60% in size
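Kinetic colorimetric format: TGR-catalysed, NADPH-driven DTNB reduction monitored via TNB absorbance. Enzyme dispensed at 20 nM; compound exposure 15 min at room temperature before reaction start.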
Pf growth 48h – P. falciparum growth inhibition at 48 hours (one generation). Potency, µM (titrated, usually from 28.7 µM), inactives show at the top dose activity change, negative = inhibition, most hits filed as inhibitors. actives 5.9% (n = 310,000). P. falciparum luciferase growth in erythrocytes, 48 h. AID 504832; also: potency is read from the fitted curve at half-maximal effect; % is scaled to controls: 0 for no effect and ±100 for the full control effect
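Firefly luciferase activity from engineered P. falciparum reports growth; inhibitors lower the luminescent signal. Cultures contained 2% hematocrit erythrocytes at 0.1% final parasitemia.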
SARS PLpro yeast – SARS-CoV PLP inhibition in yeast; S. cerevisiae expressing SARS-CoV PLpro, growth rescue; Potency, µM (top dose mostly 32.9 µM), inactives show at the top dose activity, positive = growth rescue, usual class: activators; actives 0.19% (n = 330,000); calls by dose curve; also: potency is read from the fitted curve at half-maximal effect; 0% is about no effect; nearly all actives have a fitted effect of over 55% in size
HCMV inh – blocks human cytomegalovirus replication | HFF cells, HCMV-luciferase reporter, 72 h; stronger effect = lower value | activity change, negative = inhibition, % at 57.5 µM | actives 4.5% (n = 410,000) | AID 1259415; in the data active = activity change below about -60%; inconclusive = no clear call, values can overlap the other calls; inactive = above about -39%; also: % is scaled to controls: 0 for no effect and ±100 for the full control effect
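After 16 h attachment at 37C, HFF cells received test compound and HCMV-luciferase (1 PFU/cell); reporter luminescence read 72 h later, data normalized against buffer-only and known inhibitor Salinomycin.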
Numbers without * were called inactive; ? = inconclusive; . = no result shown. Shown are actives, neighbours in structure and some others; about 15% of the full set was active somewhere. Unless noted, calls follow the shape of the dose curve; as a rule, active = well fitted curve in the direction sought with a large enough effect; inconclusive = small, poorly fitted or top-dose-only effect, or another doubt; inactive = no such curve, though single readings can be large; an effect the other way counts as inactive or inconclusive.

SMILES | HCV inhibitor | Pf growth 96h | Sm TGR inh | Pf growth 48h | SARS PLpro yeast | HCMV inh
O=C(CSc1nc(=O)n2ccccc2n1)OCc1ccccc1 | 0.4% | -4.5% | -1.9% | ? | 7.1% | -33.8
COC(=O)c1cccc(NC(=O)CN2CCc3ccccc3C2)c1 | 5.0% | -8.8% | -27.0% | 0.0% | 10.8% | 19.3
COc1cccc(/C=C/C(=O)c2c(O)cc(C)oc2=O)c1O | 8.1% | -12.0% | -32.4% | . | 6.7% | -97.1*
CCc1cc2c3c(c1)/C(=C1/SC(N)=NC1=O)C(=O)N3C(C)(C)C=C2C | 16.4% | ? | ? | ? | 15.2% | -6.5
COC(=O)[C@@H]1[C@@H](CO)[C@@H]2Cn3c(ccc(Br)c3=O)[C@@H]2N1CCc1ccccc1 | . | . | . | . | . | -32.9
Cc1ccc(-c2nnn(C(C)C(=O)N3c4ccccc4CCc4ccccc43)n2)cc1 (stereo unspecified) | ? | 11.7µM* | -2.5% | ? | -19.6% | -31.0
O=C(CP(=O)(c1ccccc1)c1ccccc1)Nn1cnnc1 | 14.6% | 26.4% | 5.2% | -20.8% | -12.3% | 48.8
O=C(O)CCSc1nnc(-c2ccc3c(c2)OCO3)o1 | -5.2% | ? | -26.4% | -17.9% | 2.8% | -75.4*
COC(=O)C1=C(c2ccccc2)C[C@@H]2CC[C@H]1N2C(=O)N1CCOCC1 | 10.0% | . | . | . | . | 6.6
O=C1CC(N2CCC(c3nc4ccccc4o3)CC2)C(=O)N1 (stereo unspecified) | 1.1% | -2.9% | 35.5µM* | -4.4% | -0.6% | ?
CC1CCC(NC(=O)c2cc3ccccc3cc2O)CC1 (stereo unspecified) | ? | ? | 5.9% | ? | -0.7% | 9.4
CCN1CCN(c2ccc(S(=O)(=O)N3CCCCC3)cc2NC(=O)Cc2c(F)cccc2Cl)CC1 | ? | 13.1µM* | -21.5% | ? | 1.7% | -4.4
CSc1nnc(-c2ccncc2)n1/N=C/c1cn(-c2ccccc2)nc1-c1ccc(Cl)cc1 | ? | 0.0% | -1.1% | 9.28µM* | -2.5% | 69.3
CCn1c(C)nc2cc(C(=O)N3N=C(CCOC)CC3(O)C(F)(F)F)ccc21 (stereo unspecified) | 7.3% | ? | ? | 8.6% | 1.4% | 31.2
COc1ccccc1C=NNc1ccc([N+](=O)[O-])cn1 | 9.2% | . | . | . | . | 20.0
Fc1ccc(-n2nnnc2-c2cnc(-c3cccs3)nc2C(F)(F)F)cc1 | 10µM* | 5.22µM* | -27.0% | ? | -12.5% | -86.2*
Cc1nc(N2CCN(Cc3ccc(Cl)cc3)CC2)c2oc3ccccc3c2n1 | 8.91µM* | ? | 0.6% | ? | -3.0% | -38.5
Cc1cc2cc(C(c3nnnn3Cc3ccccc3)N3CCc4ccccc43)c(=O)[nH]c2cc1C (stereo unspecified) | ? | 5.22µM* | 44.7µM* | . | -2.3% | 34.7
COc1ccc(-c2nc(CSCC(=O)NCCc3ccccc3)c(C)o2)cc1 | . | . | ? | . | . | -14.3
C=CCn1cc(C(=O)NCc2ccc3c(c2)OCO3)c(=O)c2cc(S(=O)(=O)N(CC)CC)ccc21 | ? | ? | 13.4% | 11.7µM* | 22.5% | -4.9
O=C1c2ccccc2-c2c1cccc2C(=O)N1CCOCC1 | 17.9% | -1.7% | -2.4% | -1.1% | 9.4% | 0.4
Nc1cc(OC(=O)c2ccc(F)cc2)nn1S(=O)(=O)c1ccccc1 | 11.6% | -1.5% | -20.8% | 2.0% | -0.2% | 15.0
COc1cc(-c2cc(C(=O)Nc3ccc(S(=O)(=O)Nc4ncccn4)cc3)c3ccccc3n2)cc(OC)c1OC | 13.1% | 7.38µM* | 26.0% | ? | 0.1% | -24.8
COCCN1CCN(C(=O)c2cc(COc3ccc(F)c(F)c3)on2)CC1 | . | ? | -10.7% | 13.8% | 0.6% | 17.4
Cc1ccc(N(Cc2cccs2)C(=O)c2ccco2)cc1 | . | . | -0.3% | . | . | -34.0
SMILES | HCV inhibitor | Pf growth 96h | Sm TGR inh | Pf growth 48h | SARS PLpro yeast | HCMV inh
O=C(CCCn1c(=O)c2ccccc2n(Cc2ccc(F)cc2Cl)c1=O)NCCc1ccc(Cl)cc1 | . | . | ? | . | . | -13.5
O=C(NCCO)c1ccc(Oc2ccc(C(F)(F)F)cc2[N+](=O)[O-])cc1 | -11.0% | -28.4% | 2.3% | 6.1% | -0.6% | -19.8
CCCOc1ccc(C2c3c(oc4ccccc4c3=O)C(=O)N2c2nc(C)c(C(=O)OCC)s2)cc1 (stereo unspecified) | . | . | 6.6% | . | . | 10.5
CCOc1ccccc1NC(=S)N1CCN(c2cccc(OC)c2)CC1 | -26.6% | ? | -3.7% | -26.5% | 3.4% | -22.7
CCCC(=O)OC[C@H]1CN(C2CCCC2)S(=O)(=O)c2c(Oc3ccc(F)cc3)cccc2O1 | . | . | . | . | . | -13.5
CCn1nc(C)c(CN2CCC(n3nccc3NC(=O)Cc3ccccc3)CC2)c1C | . | 11.7µM* | -9.2% | -9.9% | -6.5% | ?
CCOC(=O)[C@]12CCCC=C1N(Cc1ccc3c(c1)OCO3)C(=O)[C@H](CC(=O)N1CCCC1)C2 | . | . | . | . | . | -13.6
CSc1sc(-c2ccnc(SCC(=O)C(C)(C)C)n2)c2c1C(=O)CC(C)(C)C2 | -5.2% | 4.65µM* | ? | ? | -2.0% | 2.9
Cc1ccc(N(CC(=O)NCc2ccccc2)C(=O)c2csnn2)c(C)c1 | 10.8% | -1.3% | -12.2% | 0.5% | 4.2% | 16.6
O=C(NC(=S)N1CCN(Cc2ccc3c(c2)OCO3)CC1)c1ccc(Cl)cc1 | 0.7% | -99.2% | 5.2% | -24.3% | -7.4% | -39.4
Cc1cnc(C(=O)N(c2ccc(N3CCOCC3)cc2)C2C(=O)Nc3ccccc3N=C2c2ccc(F)cc2)cn1 (stereo unspecified) | . | . | . | . | . | 3.2
Cc1nc2cc(NC(=O)c3ccco3)ccc2n1C | 17.5% | 131.8% | -3.4% | 111.5% | -1.7% | 63.1
COCCn1c(SCC(=O)NC(C)c2ccc(F)cc2)nc2ccccc21 (stereo unspecified) | ? | 16.3% | 0.5% | -4.3% | 1.2% | 0.8
C=CCOC(=O)c1[nH]c2c(c1C)C(=O)CC(c1ccco1)C2 (stereo unspecified) | -24.8% | -86.2% | 44.7µM* | 5.22µM* | -9.7% | .
COc1cc(C2C3=C(COC3=O)Oc3cc4c(cc32)OCO4)ccc1O (stereo unspecified) | -9.1% | . | . | . | . | -18.3
Cc1cccc(N2CCN(C(=O)CSCc3c(C)noc3C)CC2)c1C | 3.98µM* | 62.2% | 5.4% | 2.5% | -10.3% | .
CCOC(=O)C(C)/C(C)=N/NC(=O)c1cc2ccccc2cc1O (stereo unspecified) | ? | ? | -9.9% | ? | ? | -74.0*
COc1ccc2c(c1)[C@@H]1[C@H](CO2)[C@H](c2ccccc2)[C@]2(C)C(=O)Nc3ccc(C)cc3C(=O)N12 | -5.6% | ? | -5.7% | 13.1µM* | -1.5% | .
COc1cccc(N2CC(C(=O)Nc3nnc(SCC(=O)NCc4ccco4)s3)CC2=O)c1 (stereo unspecified) | 0.5% | ? | 50.1µM* | 0.3% | -1.7% | 25.7
O=C(C[n+]1ccc(/C=N/O)cc1)N(Cc1ccccc1)Cc1ccccc1 | 2.1% | 9.2% | 11.2% | ? | -0.3% | -68.2*
Cc1ccc2cc(CN(CCN(C)C)C(=S)Nc3ccccc3)c(=O)[nH]c2c1C | 10µM* | 1.0% | -30.0% | -21.9% | 0.0% | -6.1
CCN(CC)S(=O)(=O)c1ccc(C(=O)N2CCc3ccccc32)cc1 | -3.8% | ? | -0.1% | -29.3% | 0.1% | 87.8

Screens (PubChem)
